This is an account of results in PubChem BioAssay (EPA / NIEHS).

Structures are written as SMILES. Active and inactive are the calls of the source. The calls were made as follows: active = hit-call score of the fitted dose curve at least 0.9, where 1 is the maximum; inactive = score below 0.9.

As a reminder, the AC50 is the midpoint of the concentration-response curve, whichever way the signal moves.

Sequence of Retinoic acid receptor alpha (Homo sapiens) (P10276 whole entry, looked up): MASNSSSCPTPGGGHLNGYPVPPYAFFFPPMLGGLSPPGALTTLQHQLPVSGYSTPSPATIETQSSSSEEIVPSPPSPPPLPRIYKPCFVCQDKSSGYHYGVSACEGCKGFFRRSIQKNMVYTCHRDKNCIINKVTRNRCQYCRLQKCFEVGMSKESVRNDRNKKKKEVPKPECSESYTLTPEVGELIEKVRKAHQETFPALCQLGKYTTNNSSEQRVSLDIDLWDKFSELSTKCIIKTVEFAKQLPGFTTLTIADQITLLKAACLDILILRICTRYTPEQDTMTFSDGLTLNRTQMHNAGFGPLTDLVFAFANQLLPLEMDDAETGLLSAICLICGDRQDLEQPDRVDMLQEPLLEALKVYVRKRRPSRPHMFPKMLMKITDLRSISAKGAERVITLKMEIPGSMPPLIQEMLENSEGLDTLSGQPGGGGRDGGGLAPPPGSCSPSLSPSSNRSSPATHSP

The assay addresses Retinoic acid receptor alpha (Homo sapiens) (UniProt P10276). Put plainly: ATG_DR5_RAR_CIS: Attagene CIS-FACTORIAL HepG2 Assay for human Retinoic Acid Receptor Alpha (RARE), DR5 submotif (AID 2282934).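 As to AC50: reporter responds to endogenous RAR alpha beta and gamma in HepG2 not RARA alone.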 To be noted: HepG2 Attagene cis-factorial RARE DR5 reporter, mRNA; actives raise or lower the signal. How it is done: ATG_CIS is a cell-based, multiplexed-readout assay that uses HepG2, a human liver cell line, with measurements taken at 24 hours after chemical dosing in a 24-well plate.ATG_DR5_RAR_CIS is one of 52 assay component(s) measured or calculated from the ATG_CIS assay. It is designed to make measurements of mRNA induction, a form of inducible reporter, as detected with fluorescence intensity signals by Reverse transcription polymerase chain reaction (RT-PCR) and Capillary electrophoresis technology.Data from the assay component ATG_DR5_RAR_CIS was analyzed into 1 assay endpoint. This assay endpoint, ATG_DR5_CIS, was analyzed with bidirectional fitting relative to DMSO as the negative control and baseline of activity. Using a type of inducible reporter, measures of mRNA for gain or loss-of-signal activity can be used to understand the reporter gene at the transcription factor-level as they relate to the gene RARA and RARB and RARG. Furthermore, this assay endpoint can be referred to as a primary readout, because this assay has produced multiple assay endpoints where this one serves a reporter gene function. To generalize the intended target to other relatable targets, this assay endpoint is annotated to the nuclear receptor intended target family, where the subfamily is non-steroidal.
Human liver HepG2 cells are transiently transfected with multiple reporter transcription units (MRTUs) in 6-well plates using FuGene 6 reagent (Roche; 3 ml FuGene/1 mg DNA). The MRTU constructs are regulated by a cis-regulating element (promoter). […] A major difference between the CIS and TRANS system is that in CIS activities of endogenous TFs are measured, whereas the TRANS assay evaluates changes in activities of exogenous, chimeric NR-Gal4 proteins. […] At the end of 24 hour incubation, total RNA was isolated using TriZol reagent (Invitrogen). The isolated RNA is then reverse-transcribed using oligo(dT) primer and Mo-MLV reverse transcriptase (Invitrogen) with DNAse I (Ambion) treatment for 30 min. The one-tenth of the produced cDNA was amplified by PCR using Taq DNA polymerase (Invitrogen) and two reporter sequence-specific primers. The PCR products were fluorescently labeled by primer extension with 6-arboxyfluorescein (6-FAM) 5'-labeled reporter sequence-specific primer (2 min at 95 C, 20 s at 68 C and 10 min at 72 C) and these products were digested with 5U of HpaI (New England Biolabs) for 2h at 37 C. The fragments were purified using Qiaquick PCR columns (Qiagen), analyzed on an ABI 3130xL genetic analyzer (Applied Biosystems) with peak positions identified by using a set of X-rhodamine (ROX)-labeled MapMarker1000 molecular weight standards (BioVentures). The raw capillary electrophoresis data was processed using Attagraph software (Attagene).
In the case of `CC1CC(OC(=O)c2ccccc2O)CC(C)(C)C1` (stereo not given), the compound was called inactive. Same read-out and setting: to `O=C1C(c2[nH]c3ccc(S(=O)(=O)O)cc3c2O)=Nc2ccc(S(=O)(=O)O)cc21` belongs “inactive”; to `C=CC[N+](C)(C)CC=C`, “inactive”. On the same count and under the same terms, to `CC(C)C[C@H]1C(=O)N2CCC[C@H]2[C@]2(O)O[C@](NC(=O)[C@@H]3C=C4c5cccc6[nH]c(Br)c(c56)C[C@H]4N(C)C3)(C(C)C)C(=O)N12` belongs “inactive”; to `CC(C)=CCC[C@](C)(O)[C@@H]1CC=C(C)CC1`, “inactive”; to `C=CC(=O)OCCOCCOCC`, “inactive”.

Turning to `O=S(=O)(O)NC1CCCCC1`, the call was inactive.

With `CCCCCOC(=O)CCC`, the outcome was inactive. On the same count and under the same terms, with `CNC[C@H](O)c1cccc(O)c1` the entry was “inactive”; with `CCCCCC=CCC(=O)OC`, “inactive”. On the same count and under the same terms, to `[Ca+2]` belongs “inactive”; to `Cc1cccc(C)c1[N+](=O)[O-]`, “inactive”. Still for that read-out and setting: to `CC(=O)C(=O)O` belongs “inactive”; to `CCO[Si](CCCS)(OCC)OCC`, “inactive”. Turning to `CCCCCCCCCCCCCCCCCC(=O)OCC(CC)CCCC` (stereo not given), the result was inactive. Consider `O=C(O)c1cn(-c2ccc(F)cc2)c2cc(N3CCNCC3)c(F)cc2c1=O`, for which the outcome was inactive. `O=C[C@@H](O)[C@H](O)[C@H](O)CO`: the outcome was inactive. On the same count and under the same terms, to `C[C@H]1C[C@@H]2[C@H]([C@@H](O)C[C@@]3(C)[C@H]2CC[C@]3(O)C(=O)CO)[C@@]2(C)C=CC(=O)C=C12` belongs “inactive”.

As for `CC(C)(C)c1cc(CCC(=O)NN)cc(C(C)(C)C)c1O`, the call was inactive.

As to `O=c1cc(-c2ccccc2)oc2cc(O)cc(O)c12`, the compound was called inactive. Turning to `CC1(CO)CN(c2ccccc2)NC1=O` (stereo not given), the compound was called inactive. In the case of `CCCCCCCCCCN`, the compound was classed as inactive. `CCCCCC(CO)CCC` (stereo not given): the compound was classed as inactive. The same measure, in the same setting: to `CC(C)=CCC/C(C)=C/COC=O` belongs “inactive”; to `O=C[C@H](O)[C@H](O)[C@H](O)CO`, “inactive”. Same read-out and setting: to `Cc1cccc(Nc2ccccc2C(=O)O)c1C` belongs “inactive”. On to `COc1cc(C=O)ccc1OC(=O)C(C)C`, for which the result was inactive. Same read-out and setting: to `C/C=C(\C)C(=O)OCc1ccccc1` belongs “inactive”. On the same count and under the same terms, with `COC(C)CCO` (stereo not given) the entry was “inactive”; with `CCCCCCOC(=O)CCCCC`, “inactive”. With `Cc1ccc2ccccc2n1`, the compound was called inactive. Still for that read-out and setting: with `COCCCOc1ccnc(CS(=O)c2nc3ccccc3[nH]2)c1C` (stereo not given) the entry was “inactive”. The same measure, in the same setting: to `O=C(O)CN(CCN(CC(=O)O)CC(=O)O)CCN(CC(=O)O)CC(=O)O` belongs “inactive”; to `CCC(C)CCCC(C)(C)O` (stereo not given), “inactive”; to `CCCCC[Si](OCC)(OCC)OCC`, “inactive”. In the case of `CCCCC(CC)COC(=O)/C=C\C(=O)OCC(CC)CCCC` (stereo not given), the AC50 is 100 µM (active). As to `NCCNCCN`, the call was inactive. Still for that read-out and setting: with `O=C(Oc1ccccc1)c1ccc(O)cc1` the entry was “inactive”.

Take `CCCCCCCCCCCCCCCC(=O)O`: the call was inactive. On the same count and under the same terms, to `CO[Si](CCCn1c(=O)n(CCC[Si](OC)(OC)OC)c(=O)n(CCC[Si](OC)(OC)OC)c1=O)(OC)OC` belongs “inactive”.
